From PubChem BioAssay (NCI)
The panel holds about 79,000 compounds, 15% with a hit somewhere; the sample as a whole holds those more often. Values without a mark were called inactive. Activity calls are given as the source filed them. Rule as the data show it: active = growth inhibition above about 70%; inactive = the rest.

Experiment: NCI Yeast Anticancer Drug Screen. Data for the rad50 strain (AID 155);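 also: 0% = growth of vehicle-only cultures of the same strain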
Conditions: S. cerevisiae rad50 strain growth inhibition; at 50.0 µM; hits give high values
Summary of the method: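 A DNA repair-deficient yeast mutant serves as the test organism; compound-induced growth inhibition is calculated against vehicle-treated cells.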

Structure (SMILES)	growth inhibition
CC(C)C12Cc3c(ccc4ccccc34)OC1(C)Oc1ccc3ccccc3c1C2 (centres undefined)	18.6%
CSc1nnc(CF)c(=O)[nH]1	-1.4%
O=C1NC(=O)C2C3CCC(C3)C12 (centres undefined)	13.6%
C=Nc1ccc(C)cc1	6.7%
COc1ccc(C(=O)N/N=C/c2cccc(OC)c2OC)cc1	-6.3%
O=c1nc2c(c(-c3ccc(Br)cc3)[nH]1)COC/C2=C\c1ccc(Br)cc1	31.1%
COC(=O)c1cc2ccccc2c2c3c(ccc12)OCO3	9.4%
CCC(C)(CC(=O)O)CC(=O)O	-13.9%
Cc1cc(SCC(=O)c2ccccc2)nc2ccccc12	-6.75%
N#Cc1c(=O)[nH]c(=O)n2c1[nH]c1ccccc12	14.7%
O=C1OC(=O)c2ccc([N+](=O)[O-])c3c(C(=O)O)ccc1c23	5.1%
CCc1cccc(C)c1N1C(=O)C(=O)C(c2nc3ccccc3o2)C(=O)C1=O	33.8%
CCCCCCCCCCCCCCCC(=O)OCC(=O)O	14.7%
O=C(O)CNC1CCCC1	-1.3%
Clc1ccc(-c2nnc3c4ccccc4ccn23)cc1	14.5%
COC(=O)c1ccc2cc1Nc1c(C#N)cnc(=S)n1-2	-2.3%
COC(=O)C(CC(=O)c1ccc2ccccc2c1)OC (centres undefined)	-1.85%
CCN(CC)CCCNC(Cc1ccccc1)c1ccc(OC)cc1 (centres undefined)	-1.85%
O=C(O)C(O)c1cccc([N+](=O)[O-])c1 (centres undefined)	11.1%
CCCCc1ccc(Nc2nc(OC)c3ncn(C4CC(O)C(CO)O4)c3n2)cc1 (centres undefined)	88.1% (active)
Cc1cccc(C2=N/C(=C\c3ccccc3)C(=O)O2)c1	7.15%
Fc1c(F)c(F)c(Nc2c(F)c(F)c3c(F)c(F)c(F)c(F)c3c2F)c(F)c1F	1.15%
CCCCCc1c(C)[nH]n(C(N)=NCCSCc2nc[nH]c2C)c1=O	31.5%
CN(N)c1nc2c(N)ncnc2n1C1OC(CO)C(O)C1O (centres undefined)	25.9%

Experiment: NCI Yeast Anticancer Drug Screen. Data for the mec2-1 strain (AID 157)
Conditions: S. cerevisiae mec2-1 strain, at 50.0 µM, hits give high values
Summary of the method: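 Readout is yeast growth inhibition, normalised to vehicle-treated controls, in the mec2-1 strain exposed to compound.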

Structure (SMILES)	growth inhibition
COc1ccc(C(=O)N/N=C/c2ccccc2OC)cc1	31%
O=C1OC(=O)c2c(Br)c(Br)c(Br)c(Br)c21	8.65%
CCOc1cc2c(cc1O)CC[C@@H]1[C@@H]2CC[C@]2(C)C(OS(=O)OC3CC[C@@H]4[C@H]5CCc6cc(O)c(OCC)cc6[C@@H]5CC[C@@]34C)CC[C@@H]12 (some centres undefined)	0.25%
Cc1c(S)cnc2ccccc12	-6.25%
CCCCc1c(O)nc(NCCCC(N)C(=O)O)[nH]c1=O (centres undefined)	-13.8%
CCCC[n+]1cccc(C(=O)c2ccccc2)c1	-6.6%
O=C1OC(c2ccc([N+](=O)[O-])cc2)=N/C1=C\c1cc(Br)ccc1O	28.5%
O=C1C(Cl)N(c2ccccc2[N+](=O)[O-])C1c1c[nH]c2ccccc12 (centres undefined)	-22.6%
CCOC(=S)SC(=S)SC(=S)OCC	-27.1%
CCCCCCCCCSc1nc2ccc(N=Cc3ccccc3O)cc2s1	-6.8%
CC(C)NP(=O)(OC1CC(C)(C)N(O)C(C)(C)C1)OC1CC(C)(C)N(O)C(C)(C)C1	18.6%
OCC1OC(n2cnc3c(NCc4ccccc4)ncnc32)C(O)C1O (centres undefined)	-2.5%
O/N=C1\CC2CC1C1CC3(CC3)C21 (centres undefined)	-9.6%
CCOC(=O)c1[nH]n(-c2ccccc2)c(=O)c1C=NC(=S)c1cccnc1	2.1%
N=c1c(C(=O)O)cccn1O	-5.1%
COc1cc2c3c(c1)CCCN3CCC2	-17%
CC(C)C12Cc3c(ccc4ccccc34)OC1(C)Oc1ccc3ccccc3c1C2 (centres undefined)	-17.4%
CSc1nnc(CF)c(=O)[nH]1	-1.35%
O=C1NC(=O)C2C3CCC(C3)C12 (centres undefined)	-6.15%
C=Nc1ccc(C)cc1	-14.8%

Structure (SMILES)	growth inhibition
COc1ccc(C(=O)N/N=C/c2cccc(OC)c2OC)cc1	-4.75%
O=c1nc2c(c(-c3ccc(Br)cc3)[nH]1)COC/C2=C\c1ccc(Br)cc1	17.2%
COC(=O)c1cc2ccccc2c2c3c(ccc12)OCO3	-0.15%
CCC(C)(CC(=O)O)CC(=O)O	7.45%
Cc1cc(SCC(=O)c2ccccc2)nc2ccccc12	-24.1%
N#Cc1c(=O)[nH]c(=O)n2c1[nH]c1ccccc12	19.3%
O=C1OC(=O)c2ccc([N+](=O)[O-])c3c(C(=O)O)ccc1c23	-19.2%
CCc1cccc(C)c1N1C(=O)C(=O)C(c2nc3ccccc3o2)C(=O)C1=O	17.9%
CCCCCCCCCCCCCCCC(=O)OCC(=O)O	-16.4%
O=C(O)CNC1CCCC1	3.65%
Clc1ccc(-c2nnc3c4ccccc4ccn23)cc1	-11.1%
COC(=O)c1ccc2cc1Nc1c(C#N)cnc(=S)n1-2	13.4%
COC(=O)C(CC(=O)c1ccc2ccccc2c1)OC (centres undefined)	-9.1%
CCN(CC)CCCNC(Cc1ccccc1)c1ccc(OC)cc1 (centres undefined)	-7.45%
O=C(O)C(O)c1cccc([N+](=O)[O-])c1 (centres undefined)	11.7%
CCCCc1ccc(Nc2nc(OC)c3ncn(C4CC(O)C(CO)O4)c3n2)cc1 (centres undefined)	90.2% (active)
Cc1cccc(C2=N/C(=C\c3ccccc3)C(=O)O2)c1	7.5%
Fc1c(F)c(F)c(Nc2c(F)c(F)c3c(F)c(F)c(F)c(F)c3c2F)c(F)c1F	49.7%
CCCCCc1c(C)[nH]n(C(N)=NCCSCc2nc[nH]c2C)c1=O	-0.8%
CN(N)c1nc2c(N)ncnc2n1C1OC(CO)C(O)C1O (centres undefined)	24.1%
